The supplement of paper PMC8387472

Experiments:
Conditions in all cases: mESC; 2uM; 72 h treatment, harvest day 5
Kenpaullone = compound: O=C1Cc2c([nH]c3ccc(Br)cc23)-c2ccccc2N1 [Kenpaullone]; assay: fraction of microhomology deletions among edited reads; higher = more MH deletions
Genistein = compound: O=c1c(-c2ccc(O)cc2)coc2cc(O)cc(O)c12 [Genistein]; assay: as above
[1] = compound: O=c1cc(N2CCOCC2)oc2c(-c3ccc4c(c3)OCCO4)csc12; assay: as above
Mercaptopurine (6-MP) = compound: S=c1[nH]cnc2nc[nH]c12 [Mercaptopurine (6-MP)]; assay: as above
[2] = compound: S=c1nc[nH]c2nc[nH]c12 [6-Mercaptopurine (6-MP) Monohydrate]; assay: as above
[3] = compound: CC(=O)O/N=C1\C(=O)N(Cc2cc(Cl)ccc2Cl)c2ccc(Cl)cc21; assay: fraction of 1-bp insertions among edited reads; higher = more 1-bp insertion outcomes
[4] = compound: CC(C)(C#N)c1ccc(N2C(=O)OCc3cnc4ccc(-c5cnc6ccccc6c5)cc4c32)cc1; assay: as above
[5] = compound: CCCCOc1c(C(=O)c2c(F)cc(C)cc2F)c[nH]c2nncc1-2; assay: as above
[6] = compound: CCN1CCN(CC(=O)Nc2ccc(-c3cccc4c(=O)cc(N5CCOCC5)oc34)c3sc4ccccc4c23)CC1; assay: as above
[7] = compound: CCc1c2c(nc3ccc(OC(=O)N4CCC(N5CCCCC5)CC4)cc13)-c1cc3c(c(=O)n1C2)COC(=O)[C@]3(O)CC [Irinotecan HCl Trihydrate]; assay: as above
[8] = compound: CCn1c(=O)c(-c2ccc(Cl)cc2Cl)cc2cnc(Nc3ccc(N4CCNCC4)c(F)c3)nc21; assay: as above
[9] = compound: CNc1ccc([N+](=O)[O-])c(Nc2ccc3[nH]ncc3c2)n1; assay: as above
Rifapentine = compound: CO[C@H]1/C=C/O[C@@]2(C)Oc3c(C)c(O)c4c(O)c(c(/C=N/N5CCN(C6CCCC6)CC5)c(O)c4c3C2=O)NC(=O)/C(C)=C\C=C\[C@H](C)[C@H](O)[C@@H](C)[C@@H](O)[C@@H](C)[C@H](OC(C)=O)[C@@H]1C [Rifapentine]; assay: as above
[10] = compound: COc1ccccc1-c1cc(Nc2cccc(CS(N)(=O)=O)c2)ncn1; assay: as above
[11] = compound: C[C@@H]1CN(CC(=O)Nc2ccc3c(c2)Cc2cccc(-c4cc(=O)cc(N5CCOCC5)o4)c2S3)C[C@H](C)O1; assay: as above
[12] = compound: Cc1cc(C)nc(SCC(=O)Nc2ncc(Cc3cccc4ccccc34)s2)n1; assay: as above
[13] = compound: Cc1ccc(C(=O)NCCCCCC(=O)Nc2ccccc2N)cc1; assay: as above
[14] = compound: Cc1cccc(CC(=O)N2CCc3c2ccc(-c2cn(C)c4ncnc(N)c24)c3F)n1; assay: as above
[15] = compound: NC(=O)c1ccc2nc(-c3ccc(Oc4ccc(Cl)cc4)cc3)[nH]c2c1 [Chk 2 inhibitor II (BML-277)]; assay: as above
Tucidinostat (Chidamide) = compound: Nc1cc(F)ccc1NC(=O)c1ccc(CNC(=O)/C=C/c2cccnc2)cc1 [Tucidinostat (Chidamide)]; assay: as above

Row | Target | fraction of microhomology deletions among edited reads (Kenpaullone) | fraction of microhomology deletions among edited reads (Genistein) | fraction of microhomology deletions among edited reads [1] | fraction of microhomology deletions among edited reads (Mercaptopurine (6-MP)) | fraction of microhomology deletions among edited reads [2] | fraction of 1-bp insertions among edited reads [3] | fraction of 1-bp insertions among edited reads [4] | fraction of 1-bp insertions among edited reads [5] | fraction of 1-bp insertions among edited reads [6] | fraction of 1-bp insertions among edited reads [7] | fraction of 1-bp insertions among edited reads [8] | fraction of 1-bp insertions among edited reads [9] | fraction of 1-bp insertions among edited reads (Rifapentine) | fraction of 1-bp insertions among edited reads [10] | fraction of 1-bp insertions among edited reads [11] | fraction of 1-bp insertions among edited reads [12] | fraction of 1-bp insertions among edited reads [13] | fraction of 1-bp insertions among edited reads [14] | fraction of 1-bp insertions among edited reads [15] | fraction of 1-bp insertions among edited reads (Tucidinostat (Chidamide))
1 | 32.0 (DMSO control at this site: 1-bp insertion 0.03, MH deletion 0.85, edited 0.898) AGAAGTCCAGGATCAGGGGGACTGGGGTCGGGAGGGTGGGGCAGGAAGGAAGCCAGAATCA | 0.904 | 0.88 | 0.92 | 0.903 | 0.897 | 0.00904 | 0.0156 | 0.0115 | 0.00897 | 0.00964 | 0.0112 | 0.0188 | 0.0121 | 0.012 | 0.0185 | 0.018 | 0.0164 | 0.0245 | 0.0134 | 0.0163
2 | 30.0 (DMSO control at this site: 1-bp insertion 0.074, MH deletion 0.67, edited 0.142) GAGCTGGCATGAGTATTTGTGCCACATGGCTCCCACATGGCTCCACATGCAAGTTTGAAAC | 0.628 | 0.697 | 0.745 | 0.6 | 0.57 | 0.0901 | 0.0675 | 0.059 | 0.036 | 0.0999 | 0.0975 | 0.0866 | 0.0945 | 0.115 | 0.178 | 0.0785 | 0.0713 | 0.111 | 0.0722 | 0.1
3 | 29.0 (DMSO control at this site: 1-bp insertion 0.084, MH deletion 0.745, edited 0.133) TTGATGAACTTCCTCTTCTTCTCATGTCTCCGGTCTCCGGTAGGCCACGTGCATGGCCACT | 0.631 | 0.718 | 0.735 | 0.669 | 0.633 | 0.0853 | 0.0763 | 0.0825 | 0.0366 | 0.0846 | 0.0597 | 0.0921 | 0.0712 | 0.106 | 0.339 | 0.0918 | 0.0975 | 0.111 | 0.0639 | 0.122
4 | 2.0 (DMSO control at this site: 1-bp insertion 0.364, MH deletion 0.356, edited 0.125) GGTGCCCCCGAGACCTACGCGAACCGAAATCGATGTCCGGTGCGCAAGCAGGGCTGGCGTC | 0.29 | 0.4 | 0.419 | 0.33 | 0.321 | 0.325 | 0.381 | 0.379 | 0.106 | 0.355 | 0.368 | 0.43 | 0.334 | 0.457 | 0.745 | 0.397 | 0.451 | 0.471 | 0.378 | 0.433
5 | 19.0 (DMSO control at this site: 1-bp insertion 0.121, MH deletion 0.101, edited 0.057) TCTGCAGGGGTCGGAACCCGGGGGCTAGGGCTATCCCGGGGGCTAGGGCTATTAGCGAACC | 0.221 | 0.186 | 0.125 | 0.238 | 0.163 | 0.111 | 0.0907 | 0.0994 | 0.0438 | 0.0969 | 0.131 | 0.0931 | 0.103 | 0.0834 | 0.27 | 0.0666 | 0.123 | 0.087 | 0.0625 | 0.116
6 | 7.0 (DMSO control at this site: 1-bp insertion 0.128, MH deletion 0.374, edited 0.098) TACTCAACCGAGACCTACGCGAACCGAAATCGTATGCCGGTGCGCAAGCAGGGCTGGCGTC | 0.436 | 0.476 | 0.43 | 0.401 | 0.367 | 0.105 | 0.131 | 0.164 | 0.113 | 0.105 | 0.111 | 0.166 | 0.135 | 0.154 | 0.226 | 0.137 | 0.144 | 0.141 | 0.131 | 0.174
7 | 20.0 (DMSO control at this site: 1-bp insertion 0.349, MH deletion 0.138, edited 0.084) TACAGGTGTAGACTGGTTACGTGGCTGCGGAATTGACTGGTTACGTGGCTGCGGAATTTTG | 0.181 | 0.197 | 0.176 | 0.2 | 0.243 | 0.29 | 0.248 | 0.373 | 0.0738 | 0.285 | 0.317 | 0.438 | 0.293 | 0.345 | 0.47 | 0.3 | 0.315 | 0.355 | 0.233 | 0.348
8 | 31.0 (DMSO control at this site: 1-bp insertion 0.315, MH deletion 0.329, edited 0.026) ACCTCCACAGGCTGGGTGGCCCGGAGGCTGGGCGGCCCGGAGGCTGGGCTGGGCGAGTATC | 0.518 | 0.477 | 0.404 | 0.459 | 0.408 | 0.215 | 0.14 | 0.2 | 0.106 | 0.105 | 0.115 | 0.185 | 0.232 | 0.192 |  | 0.196 | 0.214 |  |  | 0.0994
9 | 8.0 GCATGCGTGTTTTGGGACAATGTAGTATACATTTGGGAGGCTCTCAGCTTTTCCCAATAAA | 0.0098 |  |  |  | 0.00885 | 0.443 | 0.455 | 0.303 |  |  |  |  |  |  |  | 0.418 |  |  |  | 0.257
10 | 18.0 (DMSO control at this site: 1-bp insertion 0.114, MH deletion 0.789, edited 0.094) GCGCAAGTGCATAAGTTTTTCTTAAGGCGTGCCTTTAAGGCGTGCCTTTGTCGGTCCTGGA | 0.759 | 0.797 | 0.833 | 0.734 | 0.733 | 0.0913 | 0.0901 | 0.103 | 0.0252 | 0.109 | 0.0919 | 0.103 | 0.103 | 0.109 | 0.18 | 0.105 | 0.113 | 0.128 | 0.0891 | 0.0964
